Measurements as given in PubChem BioAssay AID540308 (The Scripps Research Institute Molecular Screening Center, 2011).
Out of some 360,000 compounds screened, about 3,500 (0.97%) were called active.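 Rule for the calls: active = activation above a per-plate cutoff, the mean activation of sample wells on that plate plus 3 SD (cut at about 8% in these data); inactive = the rest.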 Many of the other results were omitted from the sample, so actives are more common in it than they were.

Biological target: Melanocortin receptor 4 (Homo sapiens) (UniProt P32245)
Sequence (P32245 whole entry, looked up): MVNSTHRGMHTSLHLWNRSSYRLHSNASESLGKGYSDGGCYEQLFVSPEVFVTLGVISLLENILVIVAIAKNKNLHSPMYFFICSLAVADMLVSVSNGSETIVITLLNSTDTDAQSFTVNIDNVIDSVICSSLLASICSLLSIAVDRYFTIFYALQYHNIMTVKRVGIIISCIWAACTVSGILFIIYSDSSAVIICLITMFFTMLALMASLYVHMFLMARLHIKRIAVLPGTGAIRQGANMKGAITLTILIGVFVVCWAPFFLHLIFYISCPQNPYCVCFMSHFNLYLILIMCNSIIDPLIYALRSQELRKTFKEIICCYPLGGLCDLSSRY
Experiment: MC4R agonists recruiting beta-arrestin, primary screen, cell-based, luminescence, agonist arm of biased-ligand search (AID 540308)
Conditions: U2OS MC4R beta-arrestin complementation, at 8.9 µM, stronger effect = higher value, percent of melanotan II response, DMSO zero

Row | Structure (SMILES) | activation
1 | CCN(CC)c1ncnc2c1ncn2[C@H]1CN(Cc2cccs2)C[C@@H](CO)O1 | 0.8% (inactive)
2 | CCn1c(SCC(=O)Nc2cccc(F)c2)nnc1-c1cc2cc(Br)ccc2o1 | 14.9% (active)
3 | COc1ccc(NC(=O)CN(C)C(=O)c2ccc(COc3ccccc3)o2)cc1 | -0.54% (inactive)
4 | O=C(CN1C(=O)/C(=C\c2ccccc2F)SC1=S)Nc1nc2ccccc2s1 | 0.77% (inactive)
5 | CCCCN(C=O)c1c(CC)nc2c(OCc3ccccc3C(=O)OC)cccn12 | 0.49% (inactive)
6 | O=C(Nc1cccc(C(F)(F)F)c1)c1ccc(N2CCNCC2)c([N+](=O)[O-])c1 | -2.39% (inactive)
7 | Cc1ccc(OCC(=O)Nc2ccc(NC(=O)c3cccs3)cc2)c(C)c1 | 2.63% (inactive)
8 | CSc1ccc(CNC(=O)C2(C)CCCN2C)cc1 (stereo unspecified) | 1.3% (inactive)
9 | CCOC(=O)C1(C)CCCN(C(=O)c2cccc(Cl)c2)C1 (stereo unspecified) | 0.39% (inactive)
10 | S=C(Nc1ccccc1)Nc1ccc2ccccc2c1 | 0.79% (inactive)
11 | NC(N)=Nc1nc(-c2ccccc2)c2cc(Cl)ccc2n1 | 9.69% (active)
12 | CCN1CCN(CCNC(=O)c2ccc3c(c2)NC(=O)/C(=C\c2cccc(Cl)c2)S3)CC1 | -0.09% (inactive)
13 | Cc1nc2c(OCc3ccc(Cl)cc3)cccn2c1N(C)Cc1cccs1 | -2.75% (inactive)
14 | CCOC(=O)c1c(C)oc2cc(Sc3ccccc3)c(O)c(O)c12 | 2.95% (inactive)
15 | CCN(CC)C(=O)Oc1ccc(Br)cc1C(=O)Nc1ccc(F)c(Cl)c1 | 11.6% (active)
16 | COC(=O)c1ccc(OCC(=O)NC(C)(C)C)cc1 | -0.44% (inactive)
17 | O=C(Nc1sc2c(c1-c1nc3ccccc3[nH]1)CCCC2)C1CC1 | 14.1% (active)
18 | Cc1c(C(=O)NCc2ccc(C#N)cc2)sc(=O)n1Cc1ccc(C(=O)N(C)C)cc1 | 1.47% (inactive)
19 | Cc1noc(C)c1C(=O)N1CCC1(C)C(=O)NS(=O)(=O)c1ccc(C#N)cc1 (stereo unspecified) | -1.23% (inactive)
20 | COCCCNC(=O)c1cccc2c(-c3ccc(O)c(OC)c3)coc12 | 0.52% (inactive)
21 | COc1ccc(C(=O)n2nc(-c3ccc(Cl)cc3)nc2N)cc1OC | 0.74% (inactive)
22 | Cn1c(-c2ccc(F)cc2)cnc1SCC(=O)NCc1ccco1 | -1.34% (inactive)
23 | CCOC(=O)c1ccc(-c2ccc3ncnc(N(C)Cc4sccc4C)c3c2)o1 | 1.6% (inactive)

Row | Structure (SMILES) | activation
24 | COc1cc(C2C(C(=O)Nc3ccc(F)cc3)=C(C)Nc3nc(CCCO)nn32)cc(OC)c1OC (stereo unspecified) | -1.43% (inactive)
25 | CCCCCCCCCCOC(=O)Cn1c(COc2ccc(C)cc2)[n+](C)c2ccccc21 | 16.7% (active)
26 | Cc1ccsc1/C=N/NC(=O)Cc1cc(=O)[nH][nH]1 | -1.77% (inactive)
27 | N/C(=N\OC(=O)N1c2ccccc2Sc2ccccc21)c1ccc(Br)cc1 | 8.26% (active)
28 | O=C(CCCN1C(=O)/C(=C/c2cccs2)SC1=S)Nc1ccc(O)cc1 | 20.4% (active)
29 | CN1CCN(c2ncc3c(n2)CC(c2ccccc2F)CC3=O)CC1 (stereo unspecified) | -1.94% (inactive)
30 | O=C(NCc1cccnc1)c1cccnc1Sc1ccc(Cl)cc1 | 1.65% (inactive)
31 | OC[C@H]1O[C@@H](c2nc(-c3nc(-c4ccc(F)cc4)no3)cs2)[C@H](O)[C@@H](O)[C@H]1O | -1.58% (inactive)
32 | Cc1ccc(Nc2nnc(SCc3ccccc3)s2)cc1 | 16.6% (active)
33 | Cc1cccc(NC(=O)CN2CCN(CC(=O)NCC3(N4CCCCC4)CCCCC3)CC2)c1C | -0.84% (inactive)
34 | CCN(C(=O)COC(=O)c1ccc(COc2ccc3c(C)cc(=O)oc3c2)cc1)C1CCS(=O)(=O)C1 (stereo unspecified) | -3.78% (inactive)
35 | COC(=O)c1nc2n(n1)C(c1ccc([N+](=O)[O-])cc1)C(C(=O)Nc1ccc(Cl)cc1)=C(C)N2 (stereo unspecified) | 9.62% (active)
36 | OC[C@@H]1CN(Cc2ccc3c(c2)OCO3)C[C@H](n2cnc3c(NCc4ccco4)ncnc32)O1 | 0.72% (inactive)
37 | COc1ccc2oc(=O)cc(-c3cc4ccccc4o3)c2c1 | 8.24% (active)
38 | CC1(Cc2ccccc2C#N)C(=O)Nc2ccc(-c3ccc4[nH]ccc4c3)cc21 (stereo unspecified) | -2.44% (inactive)
39 | COc1ccc(NC(=O)C2(C)Cc3c(-c4ccc(C(N)=O)cc4)ccnc3O2)cc1 (stereo unspecified) | 0.47% (inactive)
40 | CC(=O)Nc1ccc(CNc2nc(NCCN(C)C)nc3cc(-c4ccccc4)sc23)cc1 | 0.89% (inactive)
41 | CN(C)CCCOc1ccc(-c2ccc3nccn3c2)cn1 | -1.74% (inactive)
42 | CCNC(=O)C1CCCN(C(=O)c2ccc(OC)cc2OC)CC1 (stereo unspecified) | 0.47% (inactive)
43 | N/C(=N\OC(=O)c1ccc2c(c1)OCO2)c1ccc(Br)cc1 | 0.57% (inactive)
44 | CC(=O)Nc1cccc(-c2cc(NC=O)c3ncc(-c4ccc(F)c(Cl)c4)n3c2)c1 | 5.15% (inactive)
45 | CCSc1nc2sc3c(c2c(=O)[nH]1)CC(C)(C)OC3 | -0.6% (inactive)
46 | Cc1ccc(Nc2nc(N)nc(CSc3nnc(C)s3)n2)cc1 | -0.99% (inactive)

Row | Structure (SMILES) | activation
47 | CCNC(=S)Nc1ccc2c(c1)c(=O)n(C)n2Cc1ccc(Cl)cc1 | -1.45% (inactive)
48 | Cc1nc2c(OCC(=O)C(C)(C)C)cccn2c1N(C)Cc1cccs1 | -0.1% (inactive)
49 | CCc1nc2ccc(C(=O)N(C)CCN(C)C)cn2c1N(CC)CCOC | -1.01% (inactive)
50 | COC(=O)c1ccc(NCc2cc(O)ccc2O)cc1 | -1.55% (inactive)
51 | O=C(COC(=O)c1cccc(Br)c1)Nc1cccc2c1C(=O)c1ccccc1C2=O | 22.1% (active)
52 | COCCCNC(=O)c1ccc(-c2c(C)noc2C)c2ccoc12 | -0.44% (inactive)
53 | O=C(NCc1ccc(F)cc1)c1cc(C2CCCCN2C(=O)c2cccs2)on1 (stereo unspecified) | -0.1% (inactive)
54 | Clc1ccc(Nc2ncnc3c2nnn3Cc2ccccc2)cc1 | 19.9% (active)
55 | CC(=O)NN=C(C)c1ccc(NC(=O)C2CC2)cc1 | -0.71% (inactive)
56 | CC1(C(=O)N/N=C/c2cc3c(cc2Br)OCO3)CC1(Br)Br (stereo unspecified) | -3.59% (inactive)
57 | O=C(COC(=O)CCCN1C(=O)c2cccc3cccc(c23)C1=O)NC1CCS(=O)(=O)C1 (stereo unspecified) | 0.21% (inactive)
58 | CCNC(=O)C1(C)CCN(Cc2ccc(C(=O)OCC)o2)C1 (stereo unspecified) | -1.16% (inactive)
59 | CNc1cncc(-c2cccc(C(=O)N3CCOCC3)c2)n1 | -2.12% (inactive)
60 | CC(C)(C(=O)N1CCC1(C)C(=O)NS(=O)(=O)c1ccc(Br)cc1)c1ccccc1 (stereo unspecified) | -0.16% (inactive)
61 | CCCNC(=O)c1cc(C2CCCN(C(=O)c3ccc4c(c3)CCO4)C2)on1 (stereo unspecified) | -0.64% (inactive)
62 | COc1cc(SC)ccc1C(=O)Nc1nc(C)cs1 | -0.94% (inactive)
63 | O=C(NC(c1ccc(Cl)cc1)c1cnccn1)C1CCN(Cc2ccc(Cl)cc2)CC1 (stereo unspecified) | -0.34% (inactive)
64 | COc1ccc2sc(-c3ccc(S(C)(=O)=O)cc3)c(-c3ccc(C(N)=O)cc3)c2c1 | 0.87% (inactive)
65 | COc1cc(OC)c(C(=O)OCC(=O)N2CC(=O)Nc3ccccc32)cc1OC | -2.02% (inactive)
66 | CCCCC(=O)N(C)c1c(CC)nc2c(OCc3ccc(S(C)(=O)=O)cc3)cccn12 | 0.14% (inactive)
67 | CC(=O)Nc1cc(-c2ccccc2F)cn2c(-c3cccc(C(F)(F)F)c3)cnc12 | 22.5% (active)
68 | COCCN(CC(=O)Nc1ccccc1C)S(=O)(=O)c1ccc(S(=O)(=O)N2CCCC2)cc1 | -3.53% (inactive)
69 | Cc1nn(C)c(C(=O)NNC(=S)NC2CCCCC2)c1Cl | -2.05% (inactive)

Row | Structure (SMILES) | activation
70 | Cc1[nH]c2ccccc2c1C(=O)COC(=O)c1c(-c2ccccc2)noc1C | -0.48% (inactive)
71 | O=C(NCc1cccnc1)c1ccc2nc([C@@H]3O[C@H](CO)[C@H](O)[C@H](O)[C@H]3O)[nH]c2c1 | -1.52% (inactive)
72 | CCCS(=O)(=O)NC(=O)C1(C)CCCN(C(=O)c2ccnc(Cl)c2)C1 (stereo unspecified) | -0.96% (inactive)
73 | COc1cccc(-c2cnc3c(NC(C)=O)cc(-c4cc(F)ccc4OC)cn23)c1 | 29.8% (active)
74 | O=C(NC(=S)Nc1cccc2c(O)cccc12)c1cccc(Br)c1 | 30.6% (active)
75 | COc1ccccc1Cn1c(CO)nc2ccccc21 | 1.82% (inactive)
76 | CC(=O)Nc1cc(-c2ccccc2N(C)C)cn2c(-c3ccc(F)c(Cl)c3)cnc12 | 25.4% (active)
77 | COCCCNc1ccn2nc(-c3ccc(CC(C)C)cc3)cc2n1 | 1.85% (inactive)
78 | CSc1ccc(CN2CCC2(C)C(=O)NCc2ccccc2Br)cc1 (stereo unspecified) | 0.53% (inactive)
79 | Cc1cccc(/C(N)=N/OC(=O)c2ccccc2Cl)c1 | -0.56% (inactive)
80 | OC(c1ccccc1)c1nc(/C=C/c2ccc(C(F)(F)F)cc2)cs1 (stereo unspecified) | 1.43% (inactive)
81 | CC(=O)c1sc(NC(=O)CCCOc2ccccc2C)nc1C | 9.6% (active)
82 | NC(=O)C1CCN(C(=O)c2cn(-c3ccccc3)nc2-c2cccnc2)CC1 | 8.8% (active)
83 | CCCCC(=O)N(C)c1c(CC)nc2c(OCc3ccc(Cl)cc3Cl)cccn12 | 0.75% (inactive)
84 | CCc1nc2c(OCc3ccc(C(F)(F)F)cc3)cccn2c1N(C)C(=O)CC(C)C | -1.6% (inactive)
85 | Cc1ccc(C)c(C(O)c2ncc(-c3cccc4ccccc34)[nH]2)c1 (stereo unspecified) | -2.84% (inactive)
86 | O=C(Nc1ccc(Cl)cc1)c1csc([C@H]2C[C@H](O)[C@@H](CO)O2)n1 | -0.15% (inactive)
87 | CCCS(=O)(=O)NC(=O)C1(C)CCN(C(=O)c2sccc2C)C1 (stereo unspecified) | -0.75% (inactive)
88 | CC1(C(=O)NCc2ccc3c(c2)OCO3)CCN1C(=O)Cc1cccs1 (stereo unspecified) | 0.72% (inactive)
89 | O=C(NCc1cccnc1)c1cc(C2CCCN(C(=O)C3CCCCC3)C2)on1 (stereo unspecified) | 0.25% (inactive)
90 | CC(C)Cc1ccc(-c2cc3nc(NCc4cccc(Cl)c4)ccn3n2)cc1 | -1.5% (inactive)
91 | CSc1ncccc1C(=O)Nc1ccc2c(c1)OCO2 | -2.93% (inactive)
